Assay results reported in PubChem BioAssay (Tox21).
Values joined by “and” are separate entries in the source; they are usually repeats but may differ in a detail not shown here. Equal values may be shown once. Results filed as inconclusive are left out. Active and inactive are the calls of the source. Unless noted, the call rests on the fitted dose curve; in most records, active means well fitted curve in the direction sought with a large enough effect in the repeat runs; inconclusive means weak or mixed curves; inactive means no such curve, though single readings can be large; an effect the other way counts as inactive or inconclusive.

How the values were obtained:
[1] = qHTS assay for small molecule agonists of the p53 signaling pathway (AID 651631; calls by dose curve; further: nearly all actives have a fitted effect of over 15% in size)
How it was run: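 p53RE-bla HCT-116 cells; compounds 16 h, 37 °C; LiveBLAzer B/G FRET substrate 2 h RT; fluorescence intensity read-out, qHTS format.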

[2] = qHTS assay for small molecules that induce genotoxicity in human embryonic kidney cells expressing luciferase-tagged ATAD5 (AID 651632); further: nearly all actives have a fitted effect of over 15% in size
How it was run: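 Increased luciferase signal from ATAD5-tagged reporter cells indicates DNA-damage-driven ATAD5 induction. HEK293T cells are treated for 16 hr at 37C before detection with Amplite.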

[3] = qHTS assay for small molecule agonists of the p53 signaling pathway - cell viability (AID 651633; calls by dose curve; further: nearly all actives have a fitted effect of over 30% in size; further: potency means the concentration at half of the fitted maximal effect)
How it was run: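 Viability counter-read: CellTiter-Glo luminescence (30 min, room temperature) in the same p53RE-bla plates. These plates had been exposed to compounds for 16 h at 37 C.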

[4] = qHTS assay for small molecules that induce genotoxicity in human embryonic kidney cells expressing luciferase-tagged ATAD5 - cell viability (AID 651634; calls by dose curve; further: nearly all actives have a fitted effect of over 25% in size; further: potency means the concentration at half of the fitted maximal effect)
How it was run: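 Cytotoxicity counterscreen in HEK293T cells bearing an ATAD5-luciferase reporter: live-cell protease activity measured by CellTiter-Fluor fluorescence after 15.5 hr compound exposure.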

[5] = qHTS assay for small molecule disruptors of the mitochondrial membrane potential - cell viability (AID 720634; calls by dose curve;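 further: human HepG2 liver cancer cells; series mostly up to about 83 µM; nearly all actives have a fitted effect of over 20% in size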)
How it was run: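 After overnight attachment at 37 C, HepG2 cells received compound or DMSO vehicle for 1 hr. Viability is then taken from ATP-driven luminescence following a 30 min room-temperature CellTiter-Glo step.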

[6] = qHTS assay for small molecule disruptors of the mitochondrial membrane potential (AID 720635); further: potency means the concentration at half of the fitted maximal effect
How it was run: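 Mitochondrial membrane potential tracked with Mito-MPS dye, red aggregates (ex 540/em 590 nm) against green monomers (ex 490/em 535 nm). Compound treatment 1 hr at 37C, dye 30 min in HepG2.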

[7] = qHTS assay to test for compound auto fluorescence at 590 nm (red) in HepG2 cells (AID 720674)
How it was run: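 1 hr compound incubation on HepG2 cells, 37 C, 5% CO2; plate read ex 540 nm / em 590 nm; intensities reported as Rose Bengal sodium equivalents.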

[8] = qHTS assay to test for compound auto fluorescence at 535 nm (green) in HepG2 cells (AID 720675)
[9] = qHTS assay to test for compound auto fluorescence at 590 nm (red) in HEK293 cells (AID 720679)
How it was run: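 We plated HEK293 cells in 10% dialyzed FBS medium, let them adhere for 4-5 hr, then added 23 nL compound. Overnight at 37C and 5% CO2 preceded fluorescence measurement at 540/590nm.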

[10] = qHTS assay to test for compound auto fluorescence at 460 nm (blue) in HEK293 cells (AID 720678)
How it was run: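 Triamterene serves as the blue fluorophore standard. Compound signal at 405/460 nm is read in HEK293 wells (2,000 cells, 10% dialyzed FBS) after overnight treatment at 37C.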

Measured: Potency

C[Si](O[Si](C)(C)C)O[Si](C)(C)C
not listed: [10]
inactive: all other assays above

C=CCOC(=O)c1ccccc1C(=O)OCC=C
not listed: [6]
inactive: all other assays above

Cc1cc(C)c(C)cc1C
not listed: [5] | [6]
inactive: all other assays above

C=CCNC(N)=S
not listed: [6]
inactive: all other assays above

CCCCCCCCCCCCCCO
active: [6] 61.1 µM
not listed: [10]
inactive: all other assays above

CCCCCCOCCO
not listed: [10]
inactive: all other assays above

O=C=NCCCCCCN=C=O
not listed: [10]
inactive: all other assays above

CC1=C(C)S(=O)(=O)CCS1(=O)=O
not listed: [6] | [10]
inactive: all other assays above

O=C(OCCOCCOC(=O)c1ccccc1)c1ccccc1
not listed: [10]
inactive: all other assays above

COc1cc(Cc2cnc(N)nc2N)cc(OC)c1OC
not listed: [4]
inactive: all other assays above

O=c1[nH]c(=O)n([C@H]2CCCO2)cc1F
not listed: [2]
inactive: all other assays above

C/C=C1/CC2C=CC1C2 (stereo unspecified)
not listed: [6]
inactive: all other assays above

O=C(O)c1cc(O)c(O)c(O)c1
not listed: [4]
inactive: all other assays above

C#CCN(C)Cc1ccccc1
not listed: [10]
inactive: all other assays above

C[C@H]1C[C@@H]2[C@H]([C@@H](O)C[C@@]3(C)[C@H]2CC[C@]3(O)C(=O)CO)[C@@]2(C)C=CC(=O)C=C12
not listed: [6]
inactive: all other assays above

Nc1ccccc1[N+](=O)[O-]
active: [6] 48.6 µM
not listed: [10]
inactive: all other assays above

CCCCCCCCCCCCCCCO
not listed: [5] | [6]
inactive: all other assays above

COc1ccc(Cl)cc1C(=O)NCCc1ccc(S(=O)(=O)NC(=O)NC2CCCCC2)cc1
not listed: [6]
inactive: all other assays above

Oc1cccc2ccccc12
active: [6] 28 µM and 19.3 µM
not listed: [5]
inactive: all other assays above

CN(C)CCOCCN(C)C
not listed: [6] | [10]
inactive: all other assays above

N[C@@H](Cc1cc(I)c(Oc2cc(I)c(O)c(I)c2)c(I)c1)C(=O)O
not listed: [6]
inactive: all other assays above

OCCOCCN1CCN(C2=Nc3ccccc3Sc3ccccc32)CC1
not listed: [2] | [6] | [10]
inactive: all other assays above

Nc1cc([N+](=O)[O-])ccc1O
active: [4] 24.3 µM | [6] 27.3 µM
not listed: [10]
inactive: all other assays above

CCCCN(CCCC)CCCC
not listed: [5] | [6]
inactive: all other assays above

CCCCC(CC)CO (stereo unspecified)
not listed: [2] | [10]
inactive: all other assays above

CN(C)CCC(c1ccccc1)c1ccccn1 (stereo unspecified)
not listed: [2] | [6] | [10]
inactive: all other assays above

CC[C@H](C)C(=O)O[C@H]1C[C@@H](C)C=C2C=C[C@H](C)[C@H](CC[C@@H]3C[C@@H](O)CC(=O)O3)[C@H]21
active: [3] 29.8 µM and 69.6 µM | [6] 18.8 µM and 62 µM and 60.8 µM
not listed: [1]
inactive: all other assays above

CCCCCC/C(C=O)=C\c1ccccc1
not listed: [1] | [10]
inactive: all other assays above
